# Source: PubChem
# An excerpt weighted towards active compounds, which were near 6.2% of everything screened.
# GRIN3A LBD mod – modulators (binders) of human NR3A ligand-binding domain. Tm shift relative to glycine control, % at 25 µM. hit rate 2.5% among 340,000. NR3A LBD differential scanning fluorimetry, Tm shift; 0% = protein alone, 100% = glycine-bound protein;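 active = melting temperature shift of at least 10% of the positive control shift, at one fixed dose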
# Mot1-301 SUMO – SUMOylation pathway inhibition by Mot1-301 growth rescue; growth rescue, % at 18.8 µM; S. cerevisiae Mot1-301 growth rescue, ATP luminescence, 38.5C; percent above DMSO median, 100 means doubled; hit rate 1% among 320,000; AID 2716;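 active = every valid replicate shows activation above 250% relative to neutral control wells; inactive = the rest, any valid replicate at or below 250%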;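 note: OY570 slx delta 5 strain wells were the positive control but not used for scaling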
# AHR activator – activators of human aryl hydrocarbon receptor; P35869; AHR-responsive luciferase reporter cells, luminescence; activation, % at 5 µM; hit rate 2.5% among 320,000; AID 2796; in the data active = activation above about 47%;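 note: 0% = vehicle wells and 100% = reference agonist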
# NTR1 agonist – NTR1 (human) agonism; P30989; NTR1-U2OS beta-arrestin-GFP spot imaging, agonist mode; activation, % at 20 µM; hit rate 0.17% among 330,000; AID 493036;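 active = activation at or above 40% of the spot to cytoplasm intensity ratio, with at least 20 cells analyzed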;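 note: 0% = DMSO without peptide and 100% = 100 nM NTR1 peptide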
# Target sequence (P30989 whole entry, looked up): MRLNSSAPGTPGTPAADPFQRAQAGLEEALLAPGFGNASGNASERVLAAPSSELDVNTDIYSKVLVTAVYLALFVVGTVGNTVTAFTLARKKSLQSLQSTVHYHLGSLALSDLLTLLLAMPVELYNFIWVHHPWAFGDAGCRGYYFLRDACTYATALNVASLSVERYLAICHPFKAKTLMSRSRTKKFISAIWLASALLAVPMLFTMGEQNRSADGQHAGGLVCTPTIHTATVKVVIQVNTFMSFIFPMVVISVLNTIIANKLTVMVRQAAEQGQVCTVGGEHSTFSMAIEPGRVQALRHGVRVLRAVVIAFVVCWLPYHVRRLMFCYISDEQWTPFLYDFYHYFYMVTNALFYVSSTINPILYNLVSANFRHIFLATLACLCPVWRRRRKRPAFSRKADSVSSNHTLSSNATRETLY
# H9c2 protect – modulators protecting cardiomyocytes from myocardial damage. H9c2 cardiomyocytes, H2O2 injury protection, ATPLite, 2 h. protection from H2O2 cell death, % at 20 µM. hit rate 0.63% among 360,000;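 active = compounds giving at least 50% protection of heart cells from peroxide-induced death in the single-dose screen, raw or plate-pattern-corrected value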;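 note: 0% = DMSO wells with peroxide and 100% = DMSO wells without peroxide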
# AI-2 QS modul – modulators of Vibrio harveyi AI-2 quorum sensing system | Vibrio harveyi JMH597 AI-2 luminescence/OD600 ratio, 9 h; stronger effect = lower value; strain lacks LuxN and CqsS sensors; 0 = neutral-control median | activity change, % at 7.5 µM | hit rate 0.4% among 300,000; in the data active = activity change below about -75%, passing the limit was not always enough;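 note: luminescence divided by OD600 gain over 9 h not by final OD600 alone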
# Active calls of the source: *; / = no result shown.
SMILES,GRIN3A LBD mod,Mot1-301 SUMO,AHR activator,NTR1 agonist,H9c2 protect,AI-2 QS modul
Cc1cnc(C(=O)OC(C(=O)Nc2cc(C(F)(F)F)ccc2Cl)c2ccccc2)cn1 (stereo not drawn),-4,-5,3,2,-5,20
Cn1cc(/C=C/c2cc[n+](C)cc2)c2cc(F)ccc21,-4,111,28,/,-14,1
Cc1cccc2c(SCC(N)=O)nc(-c3ccccc3)nc12,0,119,35,1,3,10
COCCN=c1scc(-c2ccccc2)n1/N=C/c1c[nH]c2ccccc12,4,-11,55*,10,-11,16
CC1CCCN(C(=O)COc2ccc3c(c2)OCO3)C1 (stereo not drawn),-2,96,52*,-2,2,33
Cc1cc(C)c2oc(C(=O)Nc3ccc(S(=O)(=O)Nc4nccs4)cc3)cc(=O)c2c1,1,13,-2,0,0,19
CC(c1ccco1)N(C(=O)Nc1ccc(Cl)cc1)c1ccccn1 (stereo not drawn),10*,-4,-1,2,-7,0
COc1ccc(C)cc1NC(=O)C(OC(=O)c1cc(C)oc1C)c1ccccc1 (stereo not drawn),0,30,73*,3,-9,11
N#C/C(=C\c1ccncc1)c1nc2ccccc2[nH]1,-1,/,/,4,18,15
COC(=O)c1ccccc1-c1ccc(/C=N/Nc2nc(N3CCCC3)nc(N3CCCC3)n2)o1,2,-7,13,36,-13,-2
CCCC(C(=O)Nc1ccc(S(=O)(=O)Nc2nccs2)cc1)c1ccccc1 (stereo not drawn),0,/,/,1,-3,/
COc1ccc(C2C=C(c3ccc(Br)cc3)Nc3nc(N4C(=O)CCC4=O)nn32)cc1 (stereo not drawn),13*,46,-1,4,1,13
Cc1cccc(N2CCN(C(=O)c3[nH]c(C(F)(F)F)nc3-c3ccccc3)CC2)c1C,/,/,/,/,-4,/
NS(=O)(=O)c1cccc(NC(=O)Nc2ccc(Cl)cc2)c1,36*,6,15,-1,-11,-4
OCC[C@@H]1C[C@@H](O)[C@H](O)[C@@]2(Cc3ccccc3O2)O1,-2,-26,2,-1,6,10
COc1ccc(N2C(=O)[C@@H]3[C@H](C2=O)[C@H]2c4ccccc4C=CN2[C@@H]3C(C)=O)cc1,-1,91,51*,/,-1,20
COc1ccc(/C=C2\CCCC3C2=NN(C(=O)c2scnc2C)C3c2ccc(OC)c(OC)c2)cc1OC (stereo not drawn),11*,0,3,1,-4,2
COc1ccc(-c2oc3ccc(-c4cc(OC)c(OC)c(OC)c4)cc3c2-c2ccc(OC)nc2)cc1,0,419,1,6,-6,26
CC(=O)Nc1ccc(S(=O)(=O)NCCC(=O)OCc2ccc([N+](=O)[O-])cc2)cc1,2,-17,0,3,-12,-40
Cc1ccc(C(=O)OCC(=O)Nc2sccc2C(N)=O)cc1NC(=O)c1ccco1,-18,-6,-2,7,94*,16
O=[N+]([O-])c1ccc(Oc2cccc(F)c2)c2ccncc12,-2,26,55*,2,-13,4
O=C(Nc1ccccc1)N1CCCC(c2nc(-c3cccs3)no2)C1 (stereo not drawn),-7,-15,70*,-1,-2,5
Cc1nnc(NC(=O)c2cccc(F)c2)s1,0,-5,1,1,4,8
COc1ccc(CNC(=O)Nc2ccc(C)c(C)c2)cc1,-5,-2,-3,-1,12,-63
COc1ccc(NS(=O)(=O)c2ccc(O)c(NC(=O)c3ccc(S(=O)(=O)N4CCCCCC4)cc3)c2)cc1,16*,0,-3,1,-11,21
SMILES,GRIN3A LBD mod,Mot1-301 SUMO,AHR activator,NTR1 agonist,H9c2 protect,AI-2 QS modul
CC(N=c1ccccn1C(=O)Nc1ccc(Cl)cc1)c1ccco1 (stereo not drawn),24*,-7,3,0,/,13
Cc1ccc(-c2cnc(C(O)c3cc(C)cc(C)c3)[nH]2)cc1 (stereo not drawn),/,/,/,/,-2,/
O=C(CCc1nc2ccccc2c(=O)[nH]1)N1CCN(C/C=C/c2ccccc2)CC1,-4,-6,6,-1,59*,20
CCOc1ccccc1NC(=O)/C=C/c1ccccc1[N+](=O)[O-],-4,17,63*,0,-3,0
Cc1nc(SCC(=O)Nc2nccs2)c(C#N)c(C)c1C,0,-7,64*,1,-18,/
Cc1ccc(NCC(=O)N/N=C\c2cccc(O)c2)cc1,1,2,65*,-1,-3,-56
